# Screening data deposited in PubChem BioAssay by National Center for Advancing Translational Sciences (NCATS).
# Sampled rows, rich in hits. Any-hit rate of the full collection: about 1.8%.
# GLP1R inv ag – inverse agonists of human GLP-1 receptor | P43220 | HEK293 GLP-1R CRE-luciferase, luminescence, 24 h; GLP-1R form is constitutively active | Potency, µM (top dose mostly 38.3 µM), hits mostly inhibitors | 410,000 tested, 1.6% active; also: nearly all actives have a fitted effect of over 55% in size
#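 Inverse agonism was detected as reduced cAMP-driven luciferase luminescence after 24 h compound treatment. The cells were HEK293 clones expressing constitutively active human GLP-1R with the reporter. Reporter-only and GPR119 cell lines served as counterscreen controls.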
# GLP1R cytotox – cytotoxic in the GLP-1 receptor inverse agonist counter-screen; HEK293 cAMP-luciferase reporter cells, luminescence, 24 h; Potency, µM (top dose mostly 38.3 µM), hits mostly inhibitors; 410,000 tested, 0.13% active;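 also: loss of luciferase light is scored as toxicity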
#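 To flag toxic compounds, the library was rerun on cells for 24 hr at 37 deg C and 5% CO2. Viability-linked luminescence was captured 12 min after adding luciferase detection reagent.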
# TRPML1 ag – agonists of human TRPML1 channel | Q9GZU1 | TRPML1-expressing cells, Ca2+ dye fluorescence, FDSS | activation, % (test concentration not listed) | 410,000 tested, 0.12% active | AID 624414; in the data active = activation above about 50%; inconclusive = mostly about 30% to 49%
# Target sequence (Q9GZU1 whole entry, looked up): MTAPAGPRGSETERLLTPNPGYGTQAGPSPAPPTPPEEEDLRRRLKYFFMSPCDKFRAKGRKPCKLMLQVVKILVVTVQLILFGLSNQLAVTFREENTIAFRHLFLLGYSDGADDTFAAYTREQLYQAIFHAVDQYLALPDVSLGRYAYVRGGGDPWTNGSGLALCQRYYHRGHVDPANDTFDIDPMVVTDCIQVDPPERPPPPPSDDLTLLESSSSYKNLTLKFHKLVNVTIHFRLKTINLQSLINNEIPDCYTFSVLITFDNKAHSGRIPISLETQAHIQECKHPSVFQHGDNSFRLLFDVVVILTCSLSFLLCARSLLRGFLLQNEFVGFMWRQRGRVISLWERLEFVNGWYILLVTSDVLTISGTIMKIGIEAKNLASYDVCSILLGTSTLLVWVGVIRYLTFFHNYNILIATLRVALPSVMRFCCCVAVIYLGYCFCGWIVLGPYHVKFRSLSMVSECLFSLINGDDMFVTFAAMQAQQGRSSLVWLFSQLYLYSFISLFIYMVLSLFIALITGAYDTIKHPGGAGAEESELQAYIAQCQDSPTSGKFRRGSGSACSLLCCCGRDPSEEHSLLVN
#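 In this qHTS format, compounds were pin-transferred onto Ca8-dye-loaded TRPML1-DL cells induced with Tet overnight, and intracellular Ca2+ fluorescence was recorded kinetically for 110 s after a 10 s baseline. A subsequent 4uM final 54-4 (EC80) addition followed by a second 110 s read served as the antagonist phase.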
# GLP-1R agonist – agonists of human GLP-1 receptor | AID 624172 | 380,000 tested, 0.007% active | HEK293 GLP-1R CRE-luciferase, luminescence, 4-6 h; cells express a hypersensitive GLP-1R form | Potency, µM (titrated, usually from 45.6 µM), most hits filed as activators
# TRPML1 inh – human mucolipin-1 channel inhibition; Q9GZU1; TRPML1-inducible cells, Ca2+ dye fluorescence, FDSS; hits give low values; inhibition of EC80 agonist-evoked calcium signal; activity change, negative = inhibition, % (test concentration not listed); 390,000 tested, 0.02% active; in the data active = activity change below about -50%; inconclusive = between about -30% and that limit;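 also: stimulus is agonist 54-4 at its EC80 concentration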
#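 TRPML1-DL cells, Tet-induced overnight (~16 h, 37 °C) at 1,500 cells/well, were loaded with Ca8 no-wash dye plus quencher for 45-90 min at room temperature. Compounds were pinned during FDSS kinetic reading; agonist 54-4 at EC80 (4 uM final) then added.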
# Numbers stand for hits; n = inactive; u = inconclusive; x = not tested or not shown. Unless noted, calls follow the shape of the dose curve; as a rule, active = well fitted curve in the direction sought with a large enough effect; inconclusive = small, poorly fitted or top-dose-only effect, or another doubt; inactive = no such curve, though single readings can be large; an effect the other way counts as inactive or inconclusive.
SMILES,GLP1R inv ag,GLP1R cytotox,TRPML1 ag,GLP-1R agonist,TRPML1 inh
CC(=O)Nc1cc(-c2cccc(C(=O)NCCN(C)C)c2)cn2c(-c3cccc(C(F)(F)F)c3)cnc12,u,u,n,n,x
CCOC(=O)C1(CCOc2ccccc2)CCN(Cc2ccccc2OC)CC1,8.9µM,n,n,n,n
C=C(C(=O)c1ccccc1)C(CC(=O)c1ccccc1)c1ccccc1 (stereo unspecified),u,u,n,n,n
Cc1ccc(NC(=S)NCc2ccc3c(c2)OCO3)cc1,u,u,n,n,n
C[n+]1c2cc(N)ccc2cc2ccc(N)cc21,u,n,104,n,u
Cc1cccc(Cn2c(C)c(C)c3cc(C(=O)NCc4ccco4)ccc32)c1,u,u,n,x,n
COC(=O)c1cn(Cc2ccc(F)cc2)c2ccccc12,11µM,n,n,n,n
COc1cc2nc(Nc3cccc(F)c3)nc(N)c2cc1OC,10µM,u,n,n,n
CCCOc1ccc(C(=O)C(CN2CCOCC2)c2ccccc2)cc1 (stereo unspecified),7.1µM,u,n,n,n
Cc1ccc(OCC(=O)N2CCN(C3CCC(c4ccccc4)CC3)CC2)cc1 (stereo unspecified),11µM,n,n,n,n
CCOP(=O)(OCC)c1nc(-c2ccc(Br)cc2)oc1N1CCCCC1,8.9µM,n,n,n,n
CN(C)CCN(CC1CCCN(Cc2ccccc2F)C1)C(=O)Cc1c(F)cccc1F (stereo unspecified),u,n,n,n,n
COc1cc(C2c3cc4c(cc3OC(C)(N3CCCC3)C2C)OCO4)cc(OC)c1OC (stereo unspecified),u,u,n,n,n
Cn1cc(/C=N/n2cnc3scc(-c4ccccc4)c3c2=O)c2ccccc21,5µM,u,n,n,n
CCOP(=O)(c1ccccc1)c1nc(-c2ccc(F)cc2)oc1N1CCCCC1 (stereo unspecified),u,n,n,n,n
O=C(Nc1ccc(Cl)c(C(F)(F)F)c1)c1ccc2c(c1)CCN2S(=O)(=O)c1ccccc1,5µM,n,n,x,n
CC(C)c1ccc(NC(=O)C2CCC(CNS(=O)(=O)c3ccc4c(c3)CCCC(=O)N4)CC2)cc1 (stereo unspecified),u,n,n,x,n
COc1ccccc1CC(=O)Nc1ccc([N+](=O)[O-])cc1O,u,u,n,n,n
CN(c1ccc(C(=O)NCCSCc2c(F)cccc2Cl)cc1)S(C)(=O)=O,u,u,n,n,n
COc1cccc(C(=O)Oc2c(Sc3ccc(C)cc3)c(C)nn2C(C)(C)C)c1OC,3.2µM,u,n,x,n
Cc1cccc(Nc2nc(N)c([N+](=O)[O-])c(NCc3ccccc3)n2)c1,u,u,n,u,n
Cc1cccc(OP(N)(=O)Oc2cccc(C)c2C)c1C,11µM,n,n,n,n
Nc1ccc2ccccc2c1,n,n,n,n,n
CC(C)=CCc1c(O)cc2c(c1O)C(=O)CC(c1ccc(O)cc1)O2 (stereo unspecified),13µM,n,x,n,x
CN(C)CCN(CC1CCCN(Cc2ccccc2F)C1)C(=O)Cc1ccccc1F (stereo unspecified),10µM,n,n,n,n
SMILES,GLP1R inv ag,GLP1R cytotox,TRPML1 ag,GLP-1R agonist,TRPML1 inh
CC[n+]1c(/C=C/C=C/N(C(C)=O)c2ccccc2)sc2cc(OC)ccc21,u,u,n,n,n
COc1ccc(C(=O)C(CN2CCOCC2)c2ccccc2)cc1F (stereo unspecified),n,u,n,n,n
COc1cccc(CN2CCc3nc(N4CCN(c5ncccn5)CC4)ncc3C2)c1,u,n,n,x,n
CC(C)(C#CCN1CCCCC1)OCCOC(c1ccccc1)c1ccccc1,5.6µM,u,n,n,n
Cc1ccc(C(C#N)=Cc2ccc3c(c2)OCO3)cc1,10µM,n,n,n,n
C#C[C@]1(OC(=O)CCCCCC)CC[C@H]2C3CCC4=CC(=O)CC[C@@H]4[C@H]3CC[C@@]21C (stereo partly specified),x,x,x,n,x
O=C(COc1ccc(Br)cc1)N1CCN(C2CCCC2)CC1,n,n,n,n,n
Cc1ccc(C2(c3ccc(C)cc3)CC2C(=O)Nc2ccc([N+](=O)[O-])cc2O)cc1 (stereo unspecified),4µM,u,n,n,n
